Compounds with a hit are over-represented: about 4.1% of the library has one in this group of screens.
hcDAF-12 act = activates DAF-12 receptor from parasite H. contortus. 370,000 tested, 1.4% active. activation, % at 6.8 µM. HEK293 hcDAF-12 lit1-tk-luc reporter, luminescence; 0% DMSO, 100% Δ7-dafachronic acid;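 active = activation above the mean of all tested compounds plus 3 SD, cut at about 5.5% in these data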
DAX1 inh-1 = NR0B1 (DAX1) inhibition. P51843. HEK293 Gal4-DAX1 luciferase reporter, luminescence. inhibition, % at 6.75 µM. 340,000 tested, 0.99% active. AID 504766;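 active = inhibition above the mean over all tested compounds plus 3 SD, cut at about 4.2% in these data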;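 also: inhibition shows as a rise in luminescence from relieved DAX1 repression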
Target sequence (P51843 207-470 limits assumed): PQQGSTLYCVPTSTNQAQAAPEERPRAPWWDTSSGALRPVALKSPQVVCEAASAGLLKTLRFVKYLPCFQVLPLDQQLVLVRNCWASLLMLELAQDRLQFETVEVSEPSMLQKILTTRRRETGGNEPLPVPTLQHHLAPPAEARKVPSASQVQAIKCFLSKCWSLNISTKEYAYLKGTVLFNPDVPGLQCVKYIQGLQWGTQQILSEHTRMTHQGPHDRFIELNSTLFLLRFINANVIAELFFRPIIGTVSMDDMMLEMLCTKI
ssDAF12 agonist = activates DAF-12 receptor from parasite S. stercoralis; AID 652126; 370,000 tested, 1% active; HEK293 ssDAF-12/GRIP1 lit1-tk-luc reporter, luminescence; % of 3 µM dafachronic acid response; activation, % at 6.8 µM;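 active = activation above the mean over all tested compounds plus 3 SD, cut at about 0.9% in these data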
DAX1 inh-2 = inhibitors of DAX1 repression of SF-1 activated StAR promoter; HEK293T StAR-luciferase reporter, SF-1/DAX-1 repression relief; inhibition, % at 6.8 µM; 370,000 tested, 1.1% active;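 active = inhibition above the mean over all tested compounds plus 3 SD, cut at about 3.6% in these data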;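 also: higher inhibition means more luminescence from relief of DAX-1 repression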
hgDAF12 agonist = agonists of H. glycines DAF-12 nuclear receptor | HEK293 GAL4-hgDAF12 UAS-luciferase reporter, agonist luminescence; normalized to butyrate control | 370,000 tested, 1.8% active | activation, % at 6.8 µM | AID 687014;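 active = activation above a cutoff set at the mean of all screened compounds plus 3 SD, cut at about 10% in these data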
Numbers stand for hits; i = inactive; nt = no result given.

SMILES	hcDAF-12 act	DAX1 inh-1	ssDAF12 agonist	DAX1 inh-2	hgDAF12 agonist
COc1ccc(CCNC(=O)c2ccccc2)cc1	i	i	i	i	i
Cc1ccc(-n2c(SCC(=O)Nc3ccccc3-c3ccccc3)nnc2-c2cccnc2)cc1	i	nt	i	i	i
O=C(NCCCNC(=O)c1cccs1)c1cccs1	i	i	i	i	i
Cc1ccc(C(=O)NCCN2C(=O)C3C4C=CC(C4)C3C2=O)cc1 (stereo unspecified)	i	nt	i	i	i
COc1ccc(Cc2c(-c3ccccc3)nc3c4ccccc4ccn23)c(C)c1	5.6	nt	i	i	i
Cc1cccc(OCc2nc(-c3nonc3N)no2)c1C	i	i	i	i	11
COc1ccc(NC(=S)N2CCC(c3ccccc3)C2)cc1 (stereo unspecified)	i	i	i	i	12
COc1ccc(OCC2CCNCC2)cc1	i	4.5	i	i	i
O=C(COC(=O)/C=C/c1ccc([N+](=O)[O-])cc1)Nc1ccc(F)cc1	i	i	i	i	i
Cc1cc(C(=O)Nc2cccnc2)no1	nt	i	nt	nt	nt
Cn1ncc2c(Nc3ccc4ccccc4c3)ncnc21	i	i	i	i	12
COc1ccc(C(=O)CSc2ccc(-c3ccccc3)nn2)cc1	i	4.6	i	i	i
COc1cccc(C(=O)Nc2ccc(-c3nnc(-c4ccco4)o3)cc2)c1	i	i	i	i	i
O=C(O)CC(C(=O)O)n1nc(-c2ccccc2)cc1-c1ccccc1 (stereo unspecified)	5.8	i	i	i	i
COc1cc(/C=C2/CC(C)OC2=O)c([N+](=O)[O-])cc1OC (stereo unspecified)	i	4.7	i	i	i
COc1ccc(CCNC(=O)COc2ccc(C)nc2[N+](=O)[O-])cc1OC	i	i	i	i	i
CCc1ccc(C(=O)/C=C/Nc2ccc(S(=O)(=O)Nc3onc(C)c3C)cc2)cc1	i	i	i	i	11
c1ccc2[nH]c(-c3ccncc3)nc2c1	i	i	i	i	i
O=C(Nc1ccc2oc(=O)ccc2c1)c1cccnc1Cl	i	i	i	i	i
C=CCN=C1NC(c2ccc(F)cc2)C(C(=O)OC)=C(C)N1C (stereo unspecified)	i	nt	i	i	i
Cc1ccc(OCCOc2ccc(Cl)cc2Cl)c(Br)n1	i	nt	i	nt	12
Cc1ccc(C)c(NC(=O)c2cccc3c2-c2ccccc2C3=O)c1	i	nt	i	i	i
CCN(CC)C(=O)C(=O)Nc1ccc(OCc2ccccc2)cc1	i	i	i	i	12
O=C(CSc1nc2ccccc2nc1N1CCOCC1)N1CCN(c2cccc(C(F)(F)F)c2)CC1	i	nt	i	i	i
CCCCNC(=O)N1c2ccccc2CC1C (stereo unspecified)	i	i	i	i	i
SMILES	hcDAF-12 act	DAX1 inh-1	ssDAF12 agonist	DAX1 inh-2	hgDAF12 agonist
Cc1ccc(NC(=O)Cn2nnc(-c3ccc4c(c3)OCO4)n2)cc1F	i	i	i	i	i
Clc1cc(Cl)c2nc(N3CCCC3)sc2c1	i	i	i	i	11
CC(C)=CC(=O)OCc1cc([N+](=O)[O-])cc2c1OCOC2	i	i	1.0	3.8	11
CCOc1ccccc1NC(=O)c1ccc2nc[nH]c2c1	i	4.4	i	i	i
O=S(=O)(Cc1noc(-c2ccccc2Cl)n1)c1ccccn1	i	4.9	i	i	i
Cc1ccc([N+](=O)[O-])c2c1C(N1CCCCC1)C(C)(C)O2 (stereo unspecified)	i	i	i	i	i
CCN(Cc1ccncc1)C(=O)c1ccccc1NS(=O)(=O)c1ccc(Br)cc1	i	i	i	i	i
O=C(/C=C/c1ccc(OC2CSC2)cc1)c1ccc(Cl)cc1	5.6	i	i	i	i
OCc1c[nH]c2ccccc12	6.0	i	i	i	i
Oc1ccc(-c2csc(Nc3ccccn3)n2)c(O)c1	i	4.6	i	i	i
Cc1ccc(-n2c(SCC(=O)Nc3cccc4ccccc34)nnc2-c2cnccn2)cc1	i	nt	i	i	i
Fc1ccc(/C=N/Nc2nn[nH]n2)cc1	i	7.1	i	i	i
N#C/C(=C\c1ccccc1O)C(=O)Nc1cccnc1	i	i	i	i	i
O=C(CSc1ccc(-c2ccccn2)nn1)c1ccc(F)cc1	i	i	i	i	i
COc1cc(OC)cc(C(=O)NNC(=O)CN2C(=O)NC(C)(c3ccc(C)cc3)C2=O)c1 (stereo unspecified)	i	4.4	i	i	i
CCN(CC)CC(=O)Nc1ccc(-c2nc3cc(NC(=O)CN(CC)CC)ccc3o2)cc1	i	i	1.0	i	i
O=C1/C(=C/c2ccccn2)COc2ccccc21	i	i	i	i	i
CCCCSCc1nc2nc(Cl)c(Cl)nc2[nH]1	i	i	i	i	i
c1ccc(-n2cnc3ccccc32)cc1	i	i	i	i	11.0
COc1cccc(NC(=O)Nc2c(-c3ccc(C)cc3)nc3ncccn23)c1	i	nt	i	i	i
COc1ccccc1N1C[C@@H]2C[C@@H](c3ccco3)N3CCC[C@@]23C1=O	i	4.9	i	i	i
Fc1ccccc1-c1nc2ncccc2o1	i	i	i	i	i
CCOc1ccc(-c2nc(CSc3nnc(N)s3)cs2)cc1	i	i	i	i	12
Cc1cc(=O)n2c(n1)SCOC2	i	i	i	i	i
COc1ccc(NC(=O)NCCC2=CCCCC2)cc1	i	i	i	i	12
SMILES	hcDAF-12 act	DAX1 inh-1	ssDAF12 agonist	DAX1 inh-2	hgDAF12 agonist
CN(C)CC(O)c1ccc(C=Cc2ccc(Cl)cc2)cc1 (stereo unspecified)	i	6.4	i	i	12
O=C(NCCc1ccccc1)c1noc2c1CCCCC2	i	i	i	4.3	12
CC1CCN(c2ccc(C(=O)O)cc2NS(=O)(=O)c2ccccc2)CC1	i	nt	i	i	i
CCCNC(=O)C1(C)CCCN(Cc2ccccc2C#N)C1 (stereo unspecified)	i	nt	i	i	i
COc1ccc(Cl)cc1NC(=S)N1CC(C)OC(C)C1 (stereo unspecified)	i	i	i	i	i
Cn1/c(=N\NC(=O)c2ccccc2Cl)sc2ccccc21	i	i	i	i	12
Cc1cc(=O)oc2cc(NC(=O)c3ccccc3C(=O)O)ccc12	i	i	i	i	i
CCOc1ccc(CNC2CCCc3ccccc32)cc1 (stereo unspecified)	i	9.1	i	i	i
Cc1nnc2sc(-c3ccc(N(C)C)cc3)nn2c1=O	i	i	i	i	12
COc1ccc(NC(=O)CCC(=O)N/N=C/c2ccncc2)cc1	i	5.5	i	i	i
